Cell viability data for 39 compounds are collected here from the supplement of paper PMC10600219.

Whole data set: some 2,800 compounds, median “cell viability relative to vehicle” near 1.1, cut for the lowest 2% near 0.19. The full list was thinned out, with the lowest values kept by preference.

For the experiment, the system named is NCI-H2228 parental. Kind of experiment: cell viability relative to vehicle (fraction of vehicle); NCI-H2228 is an ALK-positive lung cancer line and DTP means drug-tolerant persister; higher = less growth inhibition. The following applies: 100 nM; treatment time 6 days. The method, boiled down:
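Each value is viability relative to vehicle-treated cells, measured as ATP with the CellTiter-Glo 3D Cell Viability Assay. Parental NCI-H2228 cells and drug-tolerant persisters (1000 nM targeted drug, 13 days) in 384-well plates received the 3114-agent TargetMol anti-cancer compound library at 100 nM, or DMSO, and were read 6 days later.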
As to `CO[C@@H](C)Cn1c(=O)n(C)c2cnc3ccc(-c4cncc(C(C)(C)O)c4)cc3c21`, the cell viability came out at 0.412.
The value for `O=C(O)c1c[nH]c2cc(Cl)c(-c3ccc(C4(O)CCC4)cc3)cc12` was 1.09; that for `C/C=C1\NC(=O)[C@H]2CSSCC/C=C/[C@H](CC(=O)N[C@H](C(C)C)C(=O)N2)OC(=O)[C@H](C(C)C)NC1=O` [Romidepsin] was 0.0515.
Turning to `CCN(CC)CCNc1ccc(C)c2sc3ccccc3c(=O)c12` [Lucanthone], the cell viability is 0.956.
The value for `COCC[n+]1c2c(n(Cc3cnccn3)c1C)C(=O)c1ccccc1C2=O` was 0.0796; that for `COc1ccc(S(=O)(=O)Nc2ccccc2C=Cc2ccncc2)cc1` was 0.238; that for `C[C@@H]1O[C@@H](O[C@@H]2[C@@H](O)[C@H](OCCc3ccc(O)c(O)c3)O[C@H](CO)[C@H]2OC(=O)/C=C/c2ccc(O)c(O)c2)[C@H](O)[C@H](O)[C@H]1O` [Verbascoside] was 1.03.
Take `CN(C(=O)CNC(=O)/C=C/c1cccc(Cl)c1)C1CCS(=O)(=O)CC1`: the cell viability was 0.834.
For `O=C(CNc1ccc2ccccc2c1)N/N=C/c1cc(Br)c(O)c(Br)c1O`, the cell viability amounted to 1.05.
The value for `COC(=O)C1=CO[C@@H](O[C@@H]2O[C@H](CO)[C@@H](O)[C@H](O)[C@H]2O)[C@H]2[C@@H]1[C@H](O)C[C@]2(C)OC(C)=O` [8-O-Acetylshanzhiside methyl ester] was 0.898; that for `OCC1(O)COc2cc(O)ccc2-c2cc(O)c(O)cc2C1` (centres undefined) [Protosappanin B] was 1.04.
Take `O=c1cc(-c2ccc(O)c(-c3c(O)cc(O)c4c(=O)cc(-c5ccc(O)cc5)oc34)c2)oc2cc(O)cc(O)c12` [Amentoflavone]: the cell viability is 1.08.
With `C[C@H]1O[C@@H](O[C@H]2CC[C@@]3(C)[C@@H](CC[C@]4(C)[C@@H]3C=C[C@]35OC[C@@]6(CCC(C)(C)C[C@H]63)[C@@H](O)C[C@]54C)[C@]2(C)CO)[C@H](O)[C@@H](O[C@@H]2O[C@H](CO)[C@@H](O)[C@H](O)[C@H]2O)[C@H]1O` [Saikosaponin A], the cell viability was found to be 1.11.
The figure for `C/C1=C/CC[C@H](C)C(=O)C[C@@H](C(C)C)C(=O)C1` [Curdione] is 1.07.
The figure for `O=C1c2c(O)ccc(O)c2C(=O)c2c(NCCNCCO)ccc(NCCNCCO)c21` [Mitoxantrone] is 0.132; for `O=C1c2cccc(O)c2C(=O)c2c(O)cccc21` [Antrapurol] it is 1.06; for `NCCNc1ccc(NCCN)c2c1C(=O)c1ccncc1C2=O` [Pixantrone dimaleate] it is 0.405.
With `COc1ccc(S(=O)(=O)N[C@@H](CNc2nc(C)nc(N3CCC(c4ccc5c(n4)NCCC5)CC3)c2C)C(=O)O)cc1`, the cell viability amounted to 0.705.
The value for `COc1ccc2c(c1)C(c1ccc(F)cc1)=C(CN1CCCC1)CO2` was 1.1; that for `COc1cc2ncnc(Nc3ccc(O)cc3)c2cc1OC` was 1.02.
`CO[C@H]1C(=O)[C@]2(C)[C@@H](OC)C[C@H]3OC[C@@]3(OC(C)=O)[C@H]2[C@H](OC(=O)c2ccccc2)[C@]2(O)C[C@H](OC(=O)[C@H](O)[C@@H](NC(=O)OC(C)(C)C)c3ccccc3)C(C)=C1C2(C)C` [Cabazitaxel]: the cell viability was found to be 0.2.
In the case of `CC(=O)O[C@@]12CO[C@@H]1C[C@H](O)[C@@]1(C)C(=O)[C@H](O)C3=C(C)[C@@H](OC(=O)[C@H](O)[C@@H](NC(=O)OC(C)(C)C)c4ccccc4)C[C@@](O)([C@@H](OC(=O)c4ccccc4)[C@H]21)C3(C)C` [Docetaxel], the cell viability came to 0.118.
As to `CC(=O)O[C@@]12CO[C@@H]1C[C@H](O)[C@@]1(C)C(=O)[C@H](O)C3=C(C)[C@@H](OC(=O)[C@H](O)[C@@H](NC(=O)OC(C)(C)C)c4ccccc4)C[C@@](O)([C@@H](OC(=O)c4ccccc4)[C@H]21)C3(C)C` [Docetaxel trihydrate], the cell viability stood at 0.154.
In the case of `CC(=O)O[C@H]1C(=O)[C@@]2(C)[C@H]([C@H](OC(=O)c3ccccc3)[C@]3(O)C[C@H](OC(=O)[C@H](O)[C@@H](NC(=O)c4ccccc4)c4ccccc4)C(C)=C1C3(C)C)[C@]1(OC(C)=O)CO[C@@H]1C[C@@H]2O` [Paclitaxel], the cell viability was 0.128.
The value for `CC(C)NCC(O)COc1ccc(COCCOC(C)C)cc1` (racemic) [(±)-Bisoprolol hemifumarate] was 1.14; that for `CC(C)(O)[C@H]1CC[C@H](Nc2ccc3ncc(-c4cccc(C(F)(F)F)c4)n3n2)CC1` was 0.928.
The value for `COc1cc2c(c(OC)c1OC)-c1c(cc(OC)c(OC)c1OC)CC(C)C(C)C2` (centres undefined) [Schizandrin A] was 1.11; that for `CC(C)c1c(-c2ccccc2)nc2c(C#N)c[nH]n2c1=O` was 1.1.
The value for `COC(=O)C[C@](O)(CCCC(C)(C)O)C(=O)O[C@@H]1C(OC)=C[C@]23CCCN2CCc2cc4c(cc2[C@H]13)OCO4` [Homoharringtonine] was 0.162.
`COc1c2c(cc3oc(CO[C@@H]4O[C@H](CO)[C@@H](O)[C@H](O)[C@H]4O)cc(=O)c13)O[C@H](C(C)(C)O)C2` [Cimifugin beta-D-glucopyranoside]: the cell viability is 1.09.
The figure for `C=C[C@H]1[C@H](O[C@@H]2O[C@H](CO)[C@@H](O)[C@H](O)[C@H]2O)OC=C2C(=O)OCC[C@]21O` [Swertiamarin] is 1.11; for `CCCCCCCCCCCCCCCC(=O)O` [Palmitic acid] it is 1.02; for `O=C1O[C@H]2[C@@H]3OC(=O)c4cc(O)c(O)c(O)c4-c4c(cc(O)c(O)c4O)C(=O)OC[C@H]2O[C@@H](OC(=O)c2cc(O)c(O)c(O)c2)[C@@H]3OC(=O)c2cc(O)c(O)c3c2[C@@H]2C1=CC(=O)[C@](O)(O3)C2(O)O` [Geraniin] it is 0.981.
The figure for `COc1cc(N2CCC(N3CCN(C)CC3)CC2)ccc1Nc1ncc(Cl)c(-c2c[nH]c3ccccc23)n1` is 0.358.
With `COc1cc(C(C)C)c(Oc2cnc(N)nc2N)cc1I`, the cell viability was 1.16.
The figure for `C/C(=C\c1csc(C)n1)[C@@H]1C[C@@H]2O[C@]2(C)CCC[C@H](C)[C@H](O)[C@@H](C)C(=O)C(C)(C)[C@@H](O)CC(=O)N1` [Ixabepilone] is 0.119; for `C[C@H](CCC(=O)NCC(=O)O)[C@H]1CC[C@H]2[C@@H]3[C@H](O)C[C@@H]4C[C@H](O)CC[C@]4(C)[C@H]3CC[C@]12C` [Glycochenodeoxycholic Acid] it is 1.02; for `CC(=O)OC(C)C(C)C(=O)OCC12C3CC(C)(C)[C@H](O[C@@H]1C[C@]1(C)C3=CCC3C4(C)CCC(O[C@@H]5O[C@H](C(=O)O)[C@@H](O[C@H]6O[C@H](CO)[C@@H](O)[C@H](O)[C@H]6O)[C@H](O)[C@H]5O[C@@H]5OC[C@@H](O)[C@H](O)[C@H]5O)[C@](C)(CO)C4CCC31C)C2O` (some centres undefined) [Sodium Aescinate] it is 1.1.
In the case of `O=S(=O)(CCC(F)=C(F)F)c1ncc(Cl)s1` [Fluensulfone], the cell viability amounted to 1.07.
